Hits are enriched below; roughly 2.6% of the tested compounds scored in any of these assays.
SIAE primary: blocks human sialic acid acetylesterase | Q9HAT2 | SIAE FP-Rh probe binding, fluorescence polarization | inhibition, % at 9.66 µM | actives 0.69% (n = 370,000);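 active = inhibition above a cutoff: mean of compounds within the control limits plus 3 SD of those, cut at about 17% in these data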
Fam108B inh: counter-screen for RBBP9 inhibitors: inhibitors of mouse Fam108B; recombinant Fam108B, FP-Rh probe fluorescence polarization; inhibition, % at 9.51 µM; actives 0.33% (n = 300,000);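 active = inhibition above the screen mean inhibition plus 3 SD, computed separately per campaign, cut at about 18% in these data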;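 also: inhibitors lower polarization as less probe binds the enzyme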
PAD4 inh: blocks human protein arginine deiminase 4; Q9UM07; recombinant PAD4, RCA probe fluorescence polarization; inhibition, % at 6.36 µM; actives 0.41% (n = 330,000); AID 485272;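 active = percent inhibition above a cutoff equal to the mean of all tested compounds plus 3 SD, cut at about 15% in these data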
PRMT1 inh: blocks human protein arginine methyltransferase 1; recombinant PRMT1, activity-based probe fluorescence polarization; inhibition, % at 2.79 µM; actives 1.3% (n = 370,000); AID 652257;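 active = inhibition above about 21% made by adding two undisclosed values, limit read from the data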
Target sequence (Q99873 whole entry, looked up): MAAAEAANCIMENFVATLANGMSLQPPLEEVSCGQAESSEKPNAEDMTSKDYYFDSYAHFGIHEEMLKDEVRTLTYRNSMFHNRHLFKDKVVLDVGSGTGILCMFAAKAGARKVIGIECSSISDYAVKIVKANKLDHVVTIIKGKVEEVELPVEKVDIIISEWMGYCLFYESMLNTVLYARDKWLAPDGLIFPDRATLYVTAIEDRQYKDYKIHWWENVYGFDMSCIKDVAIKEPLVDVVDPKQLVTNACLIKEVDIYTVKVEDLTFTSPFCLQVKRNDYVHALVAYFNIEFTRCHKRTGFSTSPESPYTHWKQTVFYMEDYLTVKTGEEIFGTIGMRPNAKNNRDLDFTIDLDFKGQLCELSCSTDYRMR
TCR CD3 inh: inhibitors of human TCR-CD3 interaction. TAMRA-labeled TCR probe fluorescence, biochemical. inhibition, % at 9.4 µM. actives 0.37% (n = 360,000). AID 651800; in the data active = inhibition above about 19%;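 also: recombinant mutant TCR 2C K166C tagged with TAMRA read by polarization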
PME-1 primary: blocks human protein phosphatase methylesterase 1; recombinant PME-1, FP-Rh probe fluorescence polarization; AID 2130; inhibition, % at 5.9 µM; actives 0.53% (n = 320,000); Q9Y570;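 active = inhibition above the campaign mean of all compounds plus 3 SD, cut at about 26% in these data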;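 also: competitive labeling of PME-1 active site by serine hydrolase directed probe; inhibitors block probe labeling so polarization falls and inhibition rises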
PRMT1 confirm: confirmation of human PRMT1 inhibitors; shares compounds with PRMT1 inh; recombinant His-PRMT1, activity-based probe fluorescence polarization; inhibition, % at 2.79 µM; actives 42% (n = 3,300); AID 687036;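 active = mean inhibition across replicates above the hit cutoff derived for the earlier primary screen, cut at about 22% in these data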
A number is an active result; – = inactive; · = no result shown.

SMILES	SIAE primary	Fam108B inh	PAD4 inh	PRMT1 inh	TCR CD3 inh	PME-1 primary	PRMT1 confirm
COc1ccc(CN2C/C(=C/c3ccccc3)N3C(=O)C[C@@H](c4ccc5ccccc5c4)N=C23)c(OC)c1	–	·	·	–	·	·	·
COc1ccc(N2C(=O)CC(NCc3ccc(F)cc3)C2=O)cc1 (centres undefined)	–	–	–	65.8	–	–	–
COC(=O)[C@H](C(C)C)N(CCc1cn(Cc2ccc(C)cc2)nn1)S(=O)(=O)c1ccc(F)cc1Br	–	·	·	–	·	·	·
O=C(CCl)NCCNC(=O)c1cc(OCC(F)(F)F)ccc1OCC(F)(F)F	–	–	–	–	–	–	·
COC(=O)C1=C(C)NC(=S)NC1c1ccc(-c2cccc(Cl)c2)o1 (centres undefined)	–	–	–	–	–	–	·
O=C(COC(=O)c1cc(-c2ccco2)nc2ccccc12)NCc1ccc2c(c1)OCO2	–	–	–	35	–	–	–
COc1ccc(S[C@]2(C(=O)N3CCCC3)CC(=O)N(c3ccc4c(ccn4C)c3)[C@@H]2c2ccc(OC)cc2)cc1	–	·	·	–	·	·	·
O=C(CSc1nc(O)c(Cc2ccccc2)c(=O)[nH]1)c1ccccc1	–	–	–	47	–	–	34
O=C(/C=C/c1ccco1)NC(=S)Nc1ccc(Cl)cn1	–	–	–	29	–	–	–
Cc1ccc(NCc2ccccc2OCc2ccccc2F)cc1	–	–	–	–	–	–	·
Cc1cccc(-n2c(C)c(-c3ccccc3)[nH]c2=S)c1	–	–	–	34	–	–	–
OCCNc1c2ccccc2nc2c(F)c(F)c(F)c(F)c12	–	–	–	–	–	–	·
O=C(O)CSC1CC(=O)N(c2ccc(Cl)c(Cl)c2)C1=O (centres undefined)	–	–	–	48.2	–	–	36.2
CCOc1ccc(N2C(=O)CC(NCC#N)C2=O)cc1 (centres undefined)	–	–	–	33.1	–	–	45.7
COc1ccccc1Nc1nnc(SCC(=O)NC2CCCC2)s1	–	·	–	–	–	–	·
O=C(CSc1cn[nH]n1)Nc1cccc(C(=O)O)c1	–	–	–	71.9	–	–	89.8
Cc1ccc(-n2c(Cc3cccs3)nnc2SCc2ccc([N+](=O)[O-])cc2)cc1	–	·	·	–	·	·	·
O=C(c1ccco1)N1CCN(C(=O)c2cc(-c3ccncc3)nc3ccc(Br)cc23)CC1	–	–	–	–	–	–	·
COc1ccc(OC)c2cc3ccccc3cc12	–	·	·	29	–	·	70
CCOCCCNC(=O)CSCc1nc(-c2ccc(SC)cc2)oc1C	–	–	–	–	–	–	·
CCN(CC)CCSc1nc2c([nH]1)c(=S)n(C)c(=O)n2C	–	·	·	42	–	·	–
CC(=NNC(=O)CSc1nnc(-c2ccccc2)n1-c1ccccc1)c1ccc2ccccc2c1	–	·	·	–	·	·	·
COc1ccccc1NC(CC(=O)c1ccccc1)C(=O)OCC(=O)c1ccc(C)c(C)c1 (centres undefined)	–	–	–	50	–	–	–
CCCCc1c(O)nc(SCC(=O)c2ccccc2)[nH]c1=O	–	–	–	40	–	–	38
C=CCc1cccc2cc(C(=O)Nc3ccccc3C(=O)O)c(=O)oc12	–	·	·	36	–	·	–
SMILES	SIAE primary	Fam108B inh	PAD4 inh	PRMT1 inh	TCR CD3 inh	PME-1 primary	PRMT1 confirm
COC(=O)c1ccc2nc(-c3ccc(F)cc3)c(Cc3ccc(OC)cc3C)n2c1	–	·	·	–	–	·	·
N#Cc1c(SCC(=O)Nc2ccc(Cl)cc2Cl)sc2c(O)cc(=O)[nH]c12	–	–	–	30.0	–	–	–
CCCOc1ccc(C(=O)NCCO)cc1	–	–	–	–	–	–	·
COc1sc(SC)cc1/C=N/NC(=O)c1ccncc1	–	–	–	38	–	–	–
CCOC(=O)[C@]12CCCCC/C=C\1N(CCc1ccc(Cl)cc1)C(=O)[C@H]2CC(=O)NCC1CCCCC1	–	·	·	–	·	·	·
Cc1ccc(C(=O)NCc2ccc3c(c2)OCO3)c(Cl)c1	–	·	·	–	–	·	·
COc1ccccc1C=NNC(=O)c1ccncc1	–	·	·	–	–	·	·
CCCCCCOc1ccc(N2C(=O)CC(SCCN)C2=O)cc1 (centres undefined)	–	–	–	–	–	–	·
N#C/C(=C/c1ccc(N2CCOCC2)o1)c1nc2ccccc2[nH]1	–	–	–	37.9	–	–	–
CCOC(=O)C1=C(CSc2nc(-c3ccccc3)ccc2C#N)OC(N)=C(C#N)C1c1cccnc1 (centres undefined)	–	–	–	41	–	–	26

Assay outcomes: PubChem, The Scripps Research Institute Molecular Screening Center
